Reference: PubChem BioAssay AID1645857 (Buhrlage Lab, Dana-Farber Cancer Institute and Novartis …, 2021)
Out of some 47,000 compounds screened, about 1,400 (3%) were called active. Only a selection was taken, and actives are over-represented in it overall. Values without a mark were called inactive. Cut-off read from the data, not from the text of the source: active = inhibition above about 30%; inactive = the rest.

Target: Ubiquitin carboxyl-terminal hydrolase 28 (Homo sapiens) (UniProt Q96RU2)
Sequence (Q96RU2 whole entry, looked up): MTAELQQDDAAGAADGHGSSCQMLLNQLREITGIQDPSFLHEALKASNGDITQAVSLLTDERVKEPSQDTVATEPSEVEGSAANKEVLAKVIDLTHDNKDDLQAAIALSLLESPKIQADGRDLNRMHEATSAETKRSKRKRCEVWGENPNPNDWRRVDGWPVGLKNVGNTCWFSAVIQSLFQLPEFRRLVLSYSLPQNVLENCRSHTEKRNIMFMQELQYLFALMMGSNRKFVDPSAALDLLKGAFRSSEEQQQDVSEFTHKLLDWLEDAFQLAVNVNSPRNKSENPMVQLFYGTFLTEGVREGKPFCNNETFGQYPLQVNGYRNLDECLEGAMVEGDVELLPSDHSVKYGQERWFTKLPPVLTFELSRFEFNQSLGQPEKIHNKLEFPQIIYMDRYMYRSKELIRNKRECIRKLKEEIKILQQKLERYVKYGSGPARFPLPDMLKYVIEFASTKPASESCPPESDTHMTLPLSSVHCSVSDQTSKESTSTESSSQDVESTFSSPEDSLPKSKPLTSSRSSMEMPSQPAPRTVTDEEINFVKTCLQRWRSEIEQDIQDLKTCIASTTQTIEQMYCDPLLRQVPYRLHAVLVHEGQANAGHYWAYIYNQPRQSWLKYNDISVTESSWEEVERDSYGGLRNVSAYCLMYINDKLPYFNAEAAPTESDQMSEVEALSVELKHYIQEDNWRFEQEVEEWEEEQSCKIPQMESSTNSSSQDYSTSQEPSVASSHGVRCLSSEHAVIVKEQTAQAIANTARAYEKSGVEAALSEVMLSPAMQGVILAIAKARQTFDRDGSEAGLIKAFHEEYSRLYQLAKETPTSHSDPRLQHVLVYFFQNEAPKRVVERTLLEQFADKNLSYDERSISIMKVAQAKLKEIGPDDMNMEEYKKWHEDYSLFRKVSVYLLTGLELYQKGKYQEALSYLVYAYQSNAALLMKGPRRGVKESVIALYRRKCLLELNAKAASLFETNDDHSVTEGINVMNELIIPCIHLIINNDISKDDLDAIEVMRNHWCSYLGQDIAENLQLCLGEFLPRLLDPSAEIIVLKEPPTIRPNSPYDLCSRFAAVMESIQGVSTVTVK
Assay: blocks human USP28 ubiquitin-rhodamine cleavage (AID 1645857)
Conditions: purified USP28, Ub-rhodamine cleavage fluorescence, 30 min; at 25 µM; active compounds read high

| SMILES | inhibition |
| --- | --- |
| Cc1ccc(S(=O)(=O)NCC(c2ccc3c(c2)CCN3C)N2CCCC2)c(C)c1 (stereo not drawn) | -0.036% |
| CCn1c(SCc2cccc(C)c2)nnc1-c1cnccn1 | 58.5% (active) |
| CCC(Cc1ccccc1)NS(=O)(=O)c1ccc2c(c1)NC(=O)CS2 (stereo not drawn) | 37.3% (active) |
| O=C1NC2(CCCc3ccccc32)C(=O)N1Cc1csc(-c2ccc(Cl)cc2)n1 (stereo not drawn) | 2.68% |
| COc1ccc(Oc2nc(C)c(-c3ccccc3)cc2C#N)cc1 | 13.9% |
| NS(=O)(=O)c1ccc(CNc2nc(CN3CCCCC3)nc3sc4c(c23)CCC4)cc1 | -16.9% |
| CC(C)NC(=O)c1csc(-c2ccc(N3CCCC3)nc2)n1 | -10% |
| O=C(NCC(c1cccnc1)N1CCc2ccccc2C1)c1cccc(F)c1 (stereo not drawn) | -8.37% |
| O=C(c1ccc[nH]1)N1CCCn2c(nc(Cn3ccnc3)cc2=O)C1 | 12.3% |
| COCCN1C[C@@]23CN(C(=O)NCc4ccccc4)C[C@@H](C[C@@H]2S1(=O)=O)O3 | 5.8% |
| COC(=O)COc1cccc2c(=O)n(CC(=O)N3CCc4ccccc43)ccc12 | 36% (active) |
| CN1CCC(N(C)C(=O)c2ccc(Cl)c(S(=O)(=O)Nc3ccccc3C(=O)N(C)C3CCN(C)CC3)c2)CC1 | -0.184% |
| COc1ccccc1Nc1ncnc2oc(C)c(C)c12 | -18.5% |
| COc1ccc(NC(=O)CC[C@@H]2NC(=O)N([C@@H](C)c3ccccc3)C2=O)cc1 | 8.47% |
| O=C(c1cccc(Nc2ncccn2)c1)N1CCOCC2(C1)CN(c1ccccc1)C(=O)O2 (stereo not drawn) | -1.6% |
| O=C(c1ccc2cc[nH]c2c1)N1CCCC2(COCCN(CC3CC3)C2)C1 (stereo not drawn) | -13.8% |
| O=c1c2c(ncn2C2CCCC2)n(Cc2ccccc2)c(=O)n1Cc1ccccc1 | 6.37% |
| CC1CCc2c(sc3ncnc(OCc4cccc([N+](=O)[O-])c4)c23)C1 (stereo not drawn) | 94.8% (active) |
| Cc1cc(C)c(NC(=O)CCN2C(=O)c3cccnc3Sc3ccccc32)c(C)c1 | 32.4% (active) |
| Cc1ccc(-c2cc3n(n2)CCCN(C(=O)c2ccccn2)C3)cc1 | 0.0245% |
| COc1ccccc1NC(=O)N1CCN(Cc2nc3ccccc3o2)CC1 | -5.25% |
| O=c1[nH]oc(O)c1-c1ncc(C(F)(F)F)cc1Cl | 8.59% |
| Cc1nc(-c2cccc(S(=O)(=O)NCc3ccc(Cl)cc3)c2)no1 | 15.5% |
| Fc1ccc(-n2cc(-c3ccccc3)c3c(NCc4ccco4)ncnc32)cc1 | -4.6% |
| O=C(COC(=O)C1CCN(S(=O)(=O)c2c(Cl)cccc2Cl)CC1)Nc1ccc2c(c1)CCC2 | 15.4% |
| Cc1cc(-c2ncc(C)[nH]2)nc(C2CCCCN2C(=O)c2ccccc2)n1 (stereo not drawn) | 5.54% |
| CCc1ccccc1NC(=O)N1CCCC1c1ccnn1CC (stereo not drawn) | 12.8% |
| CCn1cc(C(=O)OCC(=O)Nc2cc(F)ccc2F)c(=O)c2ccc(C)nc21 | -0.0765% |
